Inconclusive results are not listed. Active and inactive are the calls of the source. Unless noted, calls follow the shape of the dose curve; as a rule, active = well fitted curve in the direction sought with a large enough effect in the repeat runs; inconclusive = weak or mixed curves; inactive = no such curve, though single readings can be large; an effect the other way counts as inactive or inconclusive.
What was measured:
[1] = biological target: Nuclear receptor subfamily 1 group I member 3 (Homo sapiens) (UniProt Q14994); test: qHTS assay to identify small molecule antagonists of the constitutive androstane receptor (CAR) signaling pathway (AID 1224838);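 also: HepG2 cells stably expressing hCAR with CYP2B6 luciferase reporter stimulated by CITCO; nearly all actives have a fitted effect of over 40% in size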; also: potency is read from the fitted curve at half-maximal effect
Nuclear receptor subfamily 1 group I member 3 (Homo sapiens), sequence (Q14994 whole entry, looked up): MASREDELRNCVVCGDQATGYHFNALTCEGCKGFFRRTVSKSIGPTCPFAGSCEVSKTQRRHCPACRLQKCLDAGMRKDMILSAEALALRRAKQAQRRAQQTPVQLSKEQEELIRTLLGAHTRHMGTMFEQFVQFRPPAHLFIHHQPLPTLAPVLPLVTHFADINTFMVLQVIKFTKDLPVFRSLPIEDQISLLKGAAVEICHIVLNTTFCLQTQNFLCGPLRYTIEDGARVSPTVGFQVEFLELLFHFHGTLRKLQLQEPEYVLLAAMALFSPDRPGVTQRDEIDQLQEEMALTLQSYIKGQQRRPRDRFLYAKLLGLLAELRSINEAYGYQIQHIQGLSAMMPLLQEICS
Summary of the method: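 Antagonist mode used CITCO at a final 50 nM to activate CAR in human hepatoma HepG2 cells carrying stable hCAR and a 2.2 kb CYP2B6 promoter-luciferase construct. Compounds were tested at 15 concentrations over 24 h, with luminescence as the end point.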

[2] = biological target: Nuclear receptor subfamily 1 group I member 3 (Homo sapiens) (UniProt Q14994); test: qHTS assay to identify small molecule agonists of the constitutive androstane receptor (CAR) signaling pathway (AID 1224839); also: nearly all actives have a fitted effect of over 15% in size; also: potency is read from the fitted curve at half-maximal effect
Summary of the method: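 Luminescence read-out (ONE-Glo, 30 min, room temperature) from double-stable HepG2-CYP2B6-hCAR cells exposed 24 h to 15-point compound series in presence of 0.75 uM PK11195 final.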

[3] = qHTS assay to identify small molecule antagonists of the estrogen related receptor signaling pathway with the pleiotropic PPARgamma coactivator (PGC) from Tox21 10K library - cell viability counter screen (AID 1224840; active = well fitted cell-killing curve with a large enough effect in the repeat runs, not every such curve was filed as active; also: nearly all actives have a fitted effect of over 40% in size; also: potency is read from the fitted curve at half-maximal effect)
Summary of the method: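 Multiplexed viability counter screen in the PGC/ERR cell line: cells treated with DMSO-dissolved compounds for 17.5 hours at 37 C, then viability measured as CellTiter-Fluor fluorescence.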

[4] = qHTS assay to identify small molecule antagonists of the estrogen related receptor signaling pathway with the pleiotropic PPARgamma coactivator (PGC) from Tox21 10K library (AID 1224841; call rule not given here; also: actives are mostly falling curves and most rising ones were filed inactive; nearly all actives have a fitted effect of over 50% in size; also: potency is read from the fitted curve at half-maximal effect)
Summary of the method: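 Steps: plate 2,000 PGC/ERR cells per well; incubate 6 h at 37 C with 5% CO2; transfer compounds from DMSO stocks by pin tool; incubate 18 h at 37 C; add One-Glo; measure luminescence 30 min later.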

[5] = qHTS assay to identify small molecule agonists of the estrogen related receptor signaling pathway with the pleiotropic PPARgamma coactivator (PGC) from Tox21 10K library (AID 1224842); also: nearly all actives have a fitted effect of over 15% in size
Summary of the method: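 Luminescence from One-Glo (30 min, room temperature) measured after PGC/ERR cells had 18 h at 37 C with pinned compound (23 nL in DMSO). Cells had been seeded at 2,000 per well and pre-incubated 6 h.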

[6] = biological target: Thyrotropin receptor (Homo sapiens) (UniProt P16473); test: qHTS assay to identify small molecule agonists of the thyroid stimulating hormone receptor (TSHR) signaling pathway (AID 1224843; calls by dose curve; also: nearly all actives have a fitted effect of over 45% in size)
Thyrotropin receptor (Homo sapiens), sequence (P16473 whole entry, looked up): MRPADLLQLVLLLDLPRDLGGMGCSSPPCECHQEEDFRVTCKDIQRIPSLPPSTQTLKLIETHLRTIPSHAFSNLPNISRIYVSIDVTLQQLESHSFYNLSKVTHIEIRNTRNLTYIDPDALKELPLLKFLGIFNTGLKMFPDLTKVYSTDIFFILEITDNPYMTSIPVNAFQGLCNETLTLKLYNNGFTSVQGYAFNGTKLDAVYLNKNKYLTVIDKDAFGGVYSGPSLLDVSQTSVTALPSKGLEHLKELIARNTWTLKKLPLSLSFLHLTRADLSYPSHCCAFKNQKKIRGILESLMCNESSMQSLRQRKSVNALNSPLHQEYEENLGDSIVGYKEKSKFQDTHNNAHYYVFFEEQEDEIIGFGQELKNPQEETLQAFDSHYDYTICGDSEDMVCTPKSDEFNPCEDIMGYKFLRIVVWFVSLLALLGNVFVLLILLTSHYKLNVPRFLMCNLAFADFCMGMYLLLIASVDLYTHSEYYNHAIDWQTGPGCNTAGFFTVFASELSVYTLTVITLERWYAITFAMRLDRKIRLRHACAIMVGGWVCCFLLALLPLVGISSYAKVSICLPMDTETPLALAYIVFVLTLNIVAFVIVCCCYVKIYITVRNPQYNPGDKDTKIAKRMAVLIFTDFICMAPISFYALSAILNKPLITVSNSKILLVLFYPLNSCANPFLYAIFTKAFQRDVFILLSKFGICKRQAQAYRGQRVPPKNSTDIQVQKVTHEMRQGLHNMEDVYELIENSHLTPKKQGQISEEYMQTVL
Summary of the method: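 Agonist activity read as cAMP rise via d2/cryptate HTRF competition, 1 h room-temperature detection, in HEK293 cells expressing TSHR. Fifteen-point titrations, each run in triplicate, with a 30 min room-temperature incubation beforehand.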

[7] = qHTS assay to identify small molecule agonists of H2AX (AID 1224845; active = well fitted activation curve with a large enough effect in the signal ratio in the repeat runs, not every such curve was filed as active; the % refers to the signal ratio)
Summary of the method: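 Phospho-H2AX Ser139 measured by HTRF (ex 320 nm; em 665 and 620 nm) after 24 hr antibody incubation. Compounds, 15 concentrations, 0.76% DMSO, were applied to CHO-K1 cells for 3hr at 37C before lysis.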

[8] = qHTS assay to identify small molecule agonists of the hypoxia (HIF-1) signaling pathway (AID 1224846; active = well fitted activation curve with a large enough effect in the signal ratio in the repeat runs, not every such curve was filed as active; the % refers to the signal ratio)
Summary of the method: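 Compounds from the Tox21 10K library, dissolved in DMSO, are tested for induction of a hypoxia response element–controlled beta-lactamase reporter in ME-180 cells. Exposure lasts 17 hrs at 37C after a 5 hr settling period, followed by CCF4-AM FRET substrate.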

[9] = qHTS assay to identify small molecule antagonists of the estrogen related receptor (ERR) signaling pathway from Tox21 library (AID 1224848); also: nearly all actives have a fitted effect of over 50% in size; also: potency is read from the fitted curve at half-maximal effect
Summary of the method: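 Luciferase luminescence (ONE-Glo, 30 min room temperature) was the read-out. Cells of the NTP-supplied ERR line, 2,000 per well, were given 6 h at 37 C before compound addition in DMSO and 18 h exposure at 37 C.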

[10] = qHTS assay to identify small molecule agonists of the estrogen related receptor (ERR) signaling pathway from Tox21 library (AID 1224849; calls by dose curve; also: nearly all actives have a fitted effect of over 15% in size); conditions: ERR reporter cell line, ONE-Glo luciferase, 18 h; at 92.4 µM (top of the series) unless noted
Summary of the method: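 Cells carrying the ERR reporter were plated and allowed to settle for 6 h, exposed to library compounds for 18 h at 37 C, then lysed with ONE-Glo and luminescence measured.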

[11] = qHTS RealTime-Glo MT Cell Viability Assay in HepG2 cells - 24 hour (AID 1224867); also: nearly all actives have a fitted effect of over 50% in size
Summary of the method: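 HepG2 cells (600/well) were dispensed with RealTime-Glo reagents, incubated 5 h at 37 °C, then treated with compounds in DMSO for up to 40 h. Nonlytic NanoLuc luminescence reflecting viable cells was read at each stated time point.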

[12] = qHTS RealTime-Glo MT Cell Viability Assay in HEK293 cells - 32 hour (AID 1224868); also: nearly all actives have a fitted effect of over 50% in size; also: potency is read from the fitted curve at half-maximal effect; as to activity change, negative = cytotoxic: top concentration of the series differs between compounds
Summary of the method: (§1)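 HEK293 cells seeded with NanoLuc/prosubstrate reagent, rested 5 h at 37 C, then dosed and kept at 37 C up to 40 h. Nonlytic real-time luminescence from viable cells read at 0, 8, 16, 24, 32 and 40 h.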

[13] = A CellTox Green Cytotoxicity Assay to monitor cytotoxicity in HEK293 cells - 0 hour (AID 1224869); also: nearly all actives have a fitted effect of over 50% in size
Summary of the method: (§2)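 Cells (HEK293, 600/well) and dye reagent are dispensed together. After 5 h at 37 C, 23 nL compound is pinned in. Plates stay at 37 C for 40 h with fluorescence read at 0h, 8h, 16h, 24h, 32h and 40h.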

[14] = qHTS RealTime-Glo MT Cell Viability Assay in HepG2 cells - 40 hour (AID 1224870); also: nearly all actives have a fitted effect of over 50% in size; also: potency is read from the fitted curve at half-maximal effect
Summary of the method: (§3)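 Real-time viability: cells seeded at 600 per well together with NanoLuc and cell-permeant prosubstrate, compounds added after 5 h incubation. Luminescence tracked at 0, 8, 16, 24, 32 and 40 h of exposure.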

[15] = A CellTox Green Cytotoxicity Assay to monitor cytotoxicity in HEK293 cells - 40 hour (AID 1224871); also: nearly all actives have a fitted effect of over 45% in size; also: potency is read from the fitted curve at half-maximal effect
Summary of the method: as §2

[16] = qHTS RealTime-Glo MT Cell Viability Assay in HepG2 cells - 8 hour (AID 1224873); also: nearly all actives have a fitted effect of over 55% in size
Summary of the method: as §3

[17] = qHTS assay to identify small molecule antagonists of the constitutive androstane receptor (CAR) signaling pathway - cell viability counter screen (AID 1224837); also: nearly all actives have a fitted effect of over 45% in size
Summary of the method: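 Viability was measured with CellTiter-Fluor in a HepG2 line carrying stably transfected hCAR and a CYP2B6-2.2kb construct. Cells were exposed for 23 hr at 37 C to 15 compound concentrations with 50 nM CITCO as agonist.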

[18] = qHTS assay to identify small molecule agonists of the hypoxia (HIF-1) signaling pathway - cell viability counter screen (AID 1224844; calls by dose curve; also: nearly all actives have a fitted effect of over 50% in size; also: potency is read from the fitted curve at half-maximal effect)
Summary of the method: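 Cytotoxicity was measured in parallel with the HRE-driven beta-lactamase readout: after 17 hrs of compound exposure at 37C, HRE-bla ME-180 cells received CellTiter-Glo and luminescence was recorded 30 min later.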

[19] = qHTS assay to identify small molecule agonists of H2AX - cell viability counter screen (AID 1224847; calls by dose curve; also: nearly all actives have a fitted effect of over 30% in size; also: potency is read from the fitted curve at half-maximal effect;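 as to activity change, negative = cytotoxicity: wild-type CHO-K1 cells; top concentration of the series differs between compounds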)
Summary of the method: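 CHO-K1 wt, 1000 cells/well, o/n 37C; cpds 15 conc, 3 h 37C, 0.76% DMSO; CellTiter-Glo, 30 min RT, luminescence.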

[20] = qHTS RealTime-Glo MT Cell Viability Assay in HEK293 cells - 16 hour (AID 1224872)
Summary of the method: as §1
% is scaled to controls: 0 for no effect and ±100 for the full control effect.

CCCCCCCCSCc1cc(C)c(O)c(CSCCCCCCCC)c1
inactive: Potency [1] | Potency [2] | Potency [3] | Potency [4] | Potency [5] | Potency [6] | Potency [7] | Potency [8] | Potency [9] | activity change, positive = activation [10] 3.09% | Potency [11] | Potency [12] | Potency [13] | Potency [14] | Potency [15] | Potency [16]

[Cl][Eu]([Cl])[Cl]
inactive: Potency [17] | Potency [3] | Potency [18] | Potency [8] | Potency [19] | Potency [11] | Potency [12] | Potency [13] | Potency [14] | Potency [15] | Potency [20] | Potency [16]

CCSCC
inactive: Potency [17] | Potency [3] | Potency [18] | Potency [8] | Potency [19] | Potency [11] | Potency [12] | Potency [13] | Potency [14] | Potency [15] | Potency [20] | Potency [16]

COc1cccc(-c2ccc(/C=C\CN3CCCCCC3)cc2Cl)c1
active: Potency [3] 54.2 µM | Potency [19] 89.3 µM | Potency [12] 43.4 µM | Potency [14] 43.4 µM | Potency [15] 43.4 µM
inactive: Potency [1] | Potency [4] | Potency [5] | activity change, positive = activation [10] -20.2% | Potency [13]

Nc1cccnc1N
inactive: Potency [1] | Potency [2] | Potency [6] | Potency [18] | Potency [8] | Potency [19] | Potency [11] | Potency [13] | Potency [14] | Potency [15] | Potency [16]

c1ccc2cc3c4ccccc4c4ccccc4c3cc2c1
active: Potency [1] 10.9 µM | Potency [18] 22 µM | Potency [19] 101 µM
inactive: Potency [2] | Potency [3] | Potency [6] | Potency [8] | Potency [11] | Potency [12] | Potency [13] | Potency [14] | Potency [20] | Potency [16]

CCN(CC)c1ccc(C=O)c(O)c1
inactive: Potency [1] | Potency [3] | Potency [5] | Potency [6] | Potency [8] | Potency [19] | activity change, positive = activation [10] -16.4% | Potency [11] | Potency [12] | Potency [13] | Potency [14] | Potency [15] | Potency [16]

O=C(O)C[C@H](O)C[C@H](O)/C=C/c1c(C2CC2)nc2ccccc2c1-c1ccc(F)cc1
inactive: activity, negative = inhibition [1] -27.1% [at 19 µM] | activation [2] -6.78% [at 19 µM] | viability change, negative = cytotoxic [3] -0.117% [at 19 µM] | activity, negative = inhibition [4] 10.6% [at 19 µM] | activation [6] -24.9% [at 19 µM] | activity change, negative = cytotoxicity [18] -17.5% [at 15.8 µM] | activation (H2AX phosphorylation) [7] -2.12% [at 31.6 µM] | activation [8] 0.144% [at 15.8 µM] | activity change, negative = cytotoxicity [19] -0.332% [at 31.6 µM] | activity, negative = inhibition [9] 60.7% [at 19 µM] | activity change, negative = cytotoxicity [11] -20.3% [at 15.8 µM] | activity change, negative = cytotoxic [12] -6.08% [at 15.8 µM] | cytotoxicity [13] -2.87% [at 15.8 µM] | activity change, negative = cytotoxic [14] -27.7% [at 15.8 µM] | cytotoxicity increase [15] 1.42% [at 15.8 µM] | viability change, negative = cytotoxic [16] 4.17% [at 15.8 µM]
active: activity change, positive = activation [10] 31.2% [at 19 µM]

Oc1cccc2c(O)cccc12
active: Potency [2] 30.6 µM | Potency [4] 2.73 µM
inactive: Potency [1] | Potency [6] | Potency [9] | activity change, positive = activation [10] -6.39% | Potency [11] | Potency [13] | Potency [14] | Potency [15] | Potency [16]

Cc1ccc(N=Nc2c(O)ccc3ccccc23)c(C)c1
active: Potency [2] 8.41 µM | Potency [18] 21.3 µM
inactive: Potency [1] | Potency [6] | Potency [8] | Potency [19] | Potency [11] | Potency [12] | Potency [13] | Potency [14] | Potency [16]

CCOc1ccc([N+](=O)[O-])cc1
inactive: Potency [17] | Potency [3] | Potency [18] | Potency [7] | Potency [8] | Potency [13] | Potency [14] | Potency [16]
active: Potency [15] 44.3 µM

SC1CCCCC1
inactive: Potency [1] | Potency [3] | Potency [4] | Potency [5] | Potency [6] | Potency [18] | Potency [7] | Potency [8] | Potency [9] | activity change, positive = activation [10] 7.84% | Potency [11] | Potency [12] | Potency [13] | Potency [14] | Potency [15] | Potency [20] | Potency [16]

O=C(O)CN(CCCN(CC(=O)O)CC(=O)O)CC(=O)O
inactive: activity, negative = inhibition [1] -21.7% [at 19 µM] | viability change, negative = cytotoxic [3] -3.45% [at 19 µM] | activation [6] -0.184% [at 19 µM] | activity change, negative = cytotoxicity [18] -18% [at 15.8 µM] | activation (H2AX phosphorylation) [7] 1.1% [at 31.6 µM] | activation [8] 1.13% [at 15.8 µM] | activity change, negative = cytotoxicity [19] 0.112% [at 31.6 µM] | activity change, negative = cytotoxicity [11] -3.25% [at 15.8 µM] | activity change, negative = cytotoxic [12] -12.4% [at 15.8 µM] | cytotoxicity [13] -2.37% [at 15.8 µM] | activity change, negative = cytotoxic [14] 22.2% [at 15.8 µM] | activity change, negative = cytotoxicity [20] -5.66% [at 15.8 µM] | viability change, negative = cytotoxic [16] -18.6% [at 15.8 µM]

CCOC(=O)C1=NN(c2ccc(Cl)cc2Cl)C(C)(C(=O)OCC)C1 (stereo unspecified)
active: Potency [19] 113 µM | Potency [9] 48.6 µM
inactive: Potency [3] | Potency [7] | Potency [8] | activity change, positive = activation [10] -36.6% | Potency [11] | Potency [13] | Potency [14] | Potency [15] | Potency [16]

— PubChem BioAssay (Tox21)
